Measured values as given in PubChem BioAssay (Tox21).
Results filed as inconclusive are left out. A number with no mark means an inactive call. Active and inactive are the calls of the source. Calls follow the shape of the dose curve; as a rule, active = well fitted activation curve with a large enough effect in the signal ratio in the repeat runs (not every such curve was filed as active); inconclusive = weak or mixed curves; inactive = flat fitted curve, though single readings scatter; the % refers to the signal ratio.

Assay: qHTS assay to identify small molecule agonists of the TGF-beta/Smad signaling pathway (AID 1346859)
Details: SBE-bla HEK293T, TGF-beta/Smad beta-lactamase reporter, 5 h; series mostly up to 76.8 µM; activation: at the top concentration
Excerpt: U.S. Tox21 Program National Center for Advancing Translational Sciences [NCATS] NIH Chemical Genomics Center [NCGC] U.S. Environmental Protection Agency [EPA] National Institutes of Environmental Health Sciences [NIEHS] National Toxicology Program [NTP] U.S. Food and Drug Administration [FDA] Tox21 Assay Overview: Transforming growth factor beta (TGF-beta) superfamily consists of a large number of structurally related dimeric proteins that act as hormones or local mediators in regulating a wide range of biological functions. This superfamily includes TGF-betas themselves, the bone morphogenetic proteins (BMPs) and the activins. These ligands induce oligomerization of serine/threonine receptor kinases and phosphorylate the cytoplasmic signaling molecules of Smad protein family. CellSensor SBE-bla HEK 293T cell line (Life Technologies, Carlsbad, CA), responsive to TGF-beta was used to screen Tox21 10K compound library for identification of agonists/antagonists of the Smad signaling pathway. This cell line contains a beta-lactamase reporter gene under control of the Smad binding element (SBE) stably integrated into HEK 293T cells.
Tox21 Assay Protocol Summary: SBE-bla HEK 293T cells were dispensed at 4,000/well in 6 uL of assay medium into black wall/clear-bottom 1536-well plates using a Multidrop Combi (ThermoFisher Scientific, Waltham, MA) dispenser. After the assay plates were incubated at 37 C and 5% CO2 for an overnight, 23 nL of compounds dissolved in DMSO, positive controls or DMSO only was transferred to the assay plate by a Pintool station (Kalypsys, San Diego, CA). The assay plates were incubated at 37 C and 5% CO2 for 5 hr. One uL of LiveBLAzer B/G FRET substrate (Life Technologies) was added using a Flying Reagent Dispenser (Aurora Discovery, San Diego, CA) and the plates were incubated at room temperature for 2 hr. Fluorescence intensity (405 nm excitation, 460 nm and 530 nm emissions) was measured using an Envision plate reader (PerkinElmer, Shelton, CT).
% is scaled to controls: 0 for no effect and ±100 for the full control effect.

Row | SMILES | activation | outcome
1 | C[C@@H]1CC[C@H]2[C@@H](C)C(=O)O[C@@H]3O[C@@]4(C)CC[C@@H]1[C@]32OO4 | -1.03% [at 35.3 µM] | –
2 | CCBr | 0.438% | –
3 | O=NN1CCCCCC1 | 2.14% | –
4 | NC(=O)C(Cl)(Cl)Cl | 0.525% | –
5 | CCCCCCC#N | -6.78% | –
6 | C=CCC1([C@H](C)CCC)C(=O)NC(=O)NC1=O | 2.54% | –
7 | O=C=Nc1ccc(Cl)cc1 | 1.64% | –
8 | CC(=O)C(C)(C)C | 0.0882% | –
9 | COc1nn(CSP(=S)(OC)OC)c(=O)s1 | 8.71% | –
10 | ClCC(Br)CBr (stereo not given) | -1.2% | –
11 | CCOc1ccc(C(C)(C)COCc2cccc(Oc3ccccc3)c2)cc1 | 2.92% | –
12 | CO[C@@H]1[C@H](OC(=O)NC(=O)CCl)CC[C@]2(CO2)[C@H]1[C@@]1(C)O[C@@H]1CC=C(C)C | 3.24% [at 15.8 µM] | –
13 | Clc1cccc(SC2CCNCC2)n1 | 1.71% [at 35.3 µM] | –
14 | CO/C=C(/C(=O)OC)c1ccccc1COc1cccc(C(F)(F)F)n1 | -0.219% | –
15 | CC[C@H]1C[C@H]2[C@@H]3CCC4=CC(=O)CC[C@@H]4[C@H]3CC[C@]2(C)[C@H]1O | -5.65% [at 35.3 µM] | –
16 | Clc1ccc(C2(Cn3cncn3)CC(Br)CO2)c(Cl)c1 (stereo not given) | -2.64% | –
17 | O=C(CBr)OCc1ccccc1 | -0.32% | –
18 | CC(C)(C)c1cc([N+](=O)[O-])cc([N+](=O)[O-])c1O | -6.98% | –
19 | O=C1NCN(c2ccccc2)C12CCN(CCCOc1ccc(F)cc1)CC2 | -0.125% [at 35.3 µM] | –
20 | Clc1cc(Cl)c(Cl)c(Cl)c1 | 2.83% | –

Row | SMILES | activation | outcome
21 | O=C(CCl)c1ccc(Cl)cc1Cl | – | inactive
22 | [O-][Cl+]O | -2.18% | –
23 | O=C(CBr)c1ccccc1 | 4.97% | –
24 | CC(C)N(CCC(C(N)=O)(c1ccccc1)c1ccccn1)C(C)C (stereo not given) | -1.92% [at 35.3 µM] | –
25 | C=CCCl | -0.722% | –
26 | CN(C)c1ccc(N(C)C)cc1 | 3.64% | –
27 | CCOC(=O)CBr | -0.197% | –
28 | O=C(C(Cl)(Cl)Cl)C(Cl)(Cl)Cl | 4.01% | –
29 | N#CCC#N | 5.94% | –
30 | ClCCCCBr | -3.47% | –
31 | CC(C)O.CC(C)O.OCCN(CCO)CCO.OCCN(CCO)CCO.[Ti] | 3.08% | –
32 | CCCCN=C=O | 1.05% | –
33 | O=C(NC(=O)c1c(F)cccc1F)Nc1ccc(OC(F)(F)C(F)OC(F)(F)F)c(Cl)c1 (stereo not given) | 8.7% [at 35.3 µM] | –
34 | COc1nn(C(=O)NS(=O)(=O)c2ccccc2OC(F)(F)F)c(=O)n1C | 0.633% | –
35 | CCC(Cl)CCl (stereo not given) | -0.371% | –
36 | NCC(CC(=O)O)c1ccc(Cl)cc1 (stereo not given) | -0.421% [at 0.29 µM] | –
37 | O=Cc1ccc(Cl)cc1Cl | 0.459% | –
38 | C=CC(=O)OC(C)(C)C | 0.744% | –
39 | CC(O)(CS(=O)(=O)c1ccc(F)cc1)C(=O)Nc1ccc(C#N)c(C(F)(F)F)c1 (stereo not given) | -5.2% [at 35.3 µM] | –
40 | CCCN(CCC)c1c([N+](=O)[O-])cc(S(C)(=O)=O)cc1[N+](=O)[O-] | -0.486% | –
